Source: the supplement of paper PMC3334620
In all, about 33,000 sequences were measured (“E-score (-0.5 to 0.5)”: median about -0.0014, highest 2% from about 0.25 on). The sample holds the highest values, similar sequences and a random draw of the others, so the mix is not that of the screen.

target: T1, Cad1 (UniProt P24813); test: PBM E-score (8-mer binding enrichment) (E-score (-0.5 to 0.5)); higher = stronger / more preferred TF binding; conditions: protein concentration: 100 nM; construct: GST-full length
T1 sequence: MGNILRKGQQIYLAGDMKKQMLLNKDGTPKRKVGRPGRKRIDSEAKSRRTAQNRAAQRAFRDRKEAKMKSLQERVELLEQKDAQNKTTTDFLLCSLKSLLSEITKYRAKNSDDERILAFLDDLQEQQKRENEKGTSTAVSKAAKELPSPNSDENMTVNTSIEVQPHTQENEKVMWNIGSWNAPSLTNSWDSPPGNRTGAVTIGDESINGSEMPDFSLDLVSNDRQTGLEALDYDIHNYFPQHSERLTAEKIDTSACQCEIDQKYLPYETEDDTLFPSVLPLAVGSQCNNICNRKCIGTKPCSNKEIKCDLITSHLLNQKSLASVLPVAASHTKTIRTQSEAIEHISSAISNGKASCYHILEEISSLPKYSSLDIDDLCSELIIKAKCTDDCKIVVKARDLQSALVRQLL
Method: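 Universal 'all 10-mer' protein binding microarrays (Agilent AMADID 015681) probed with GST-tagged S. cerevisiae TFs (full-length or DBD) made by in vitro transcription/translation (PURExpress), about 100-200 nM. Bound TF was detected with fluorescent anti-GST. Each ungapped 8-mer (which stands for itself and its reverse complement) is scored by the PBM enrichment score (E-score), a modified Wilcoxon-Mann-Whitney statistic from -0.5 to +0.5, computed with the Universal PBM Analysis Suite. Scale: above 0.35 generally sequence-specific binding.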

Sequence | PBM E-score
GCCCATAC | -0.1
AGCTCACG | -0.0493
CACGATTA | 0.162
ATTTTGTC | 0.121
GCTCGCGA | 0.3
ATTACATC | 0.209
CATTACAG | 0.0228
CTGTTAAC | 0.258
ATTTCCGC | 0.123
GAACAAAC | 0.0779
AATTAATA | 0.432
AAATGATA | 0.214
AGATACAG | 0.0445
CCGATGAG | 0.0417
CTGCGCTA | 0.0362
TAATTATA | 0.306
CCAACTAG | 0.0684
AACTTGAA | 0.109
AGCGCGAG | 0.0178
CGCGAAGA | 0.273
CAAAAGCG | 0.0683
CTTTGTCA | 0.278
AAGGTGAG | -0.192
CCGCGCAA | 0.0795
CCTGCCTA | -0.0584

Sequence | PBM E-score
AAACGAAA | 0.287
AACGAACG | 0.0769
CCTTAGTA | 0.0752
AACCCCAT | -0.107
CGCGCTGA | 0.219
GGTCCGAA | 0.143
CAACAAGA | -0.0155
GTTGACTA | 0.0212
CCTAGTCA | -0.0765
CAATAATA | 0.208
ACACCCTG | -0.133
AGAACAAA | 0.247
GATTATAA | 0.29
ATAAACAC | 0.15
AACCTGCC | -0.164
ACAACCAG | 0.145
ATAAGCTA | -0.0126
ATGCCGTC | -0.0686
GCGCTTAA | 0.106
ATGTCGAC | 0.276
CGCGCTAA | 0.256
GCATCCCA | -0.303
TTATATAA | 0.427
CAGGGTCC | -0.134
GGCGCGCC | 0.172

Sequence | PBM E-score
GGTGCTGA | -0.0741
ATTACAAT | 0.104
ACTGTCGA | 0.0753
CGCGCGGA | 0.212
CGTCCGGA | 0.099
ATTCTCCC | 0.115
TATAAGAA | 0.0437
GTCGGTGA | -0.13
CGTATTAG | 0.165
AAACTTAT | 0.256
GCATCGAC | -0.0789
ATTCCGCA | -0.0887
AGAACAGC | 0.00791
AACGGATT | 0.317
AGAGCCCT | -0.122
AAGTTGCT | 0.0232
GGGAAGAC | -0.154
CCAGTAAA | -0.0575
AATCGAAG | 0.182
GCTCATGA | 0.0686
CCGCGCTA | 0.263
ATTTGCAA | 0.277
GGTGGCAA | -0.0998
ATTAGATC | 0.03
GTGTCAAA | 0.163

Sequence | PBM E-score
GCTGATTA | 0.378
CGGAGTAA | 0.109
CATTAGAA | 0.11
GCCCTAAA | -0.269
CATTACTA | 0.25
GTATATTA | 0.115
CAGCAACA | 0.186
AATCGATT | 0.198
AAGCGCGC | 0.276
GAACATAA | 0.111
ATCGTTAC | 0.0243
ATCGTGCG | 0.325
CCAAATTA | 0.107
TTGCACAA | 0.0972
CCCGGGTC | -0.242
CTTAATTA | 0.152
GCTACATA | -0.00397
ATATCGCG | 0.267
CGACAGTC | -0.12
GGCGCTAC | -0.214
ATCTGGTG | 0.0268
CATATTAC | 0.225
ATAATCGA | 0.146
CCCAGCAA | -0.0856
TGATATAA | -0.0984

Sequence | PBM E-score
TTAAACAA | -0.157
CATCCGTC | -0.00289
GTTACATA | 0.253
ATCCGTTA | 0.303
GGAATTAC | 0.21
TAATCCCA | -0.0386
CTCTGGGA | -0.252
AGGATAGA | -0.0415
ACCGCCGA | -0.0944
CAATATTA | 0.187
ACTGCATC | -0.00501
CCTACCGC | -0.0896
AATTTTGG | 0.149
ATCATTTC | 0.136
AAATTACC | 0.081
ACCACGGA | -0.141
ACACCCGA | 0.134
GATTTCTA | 0.123
ATAACGAA | 0.258
CGTAACAC | 0.124
ACCATCCG | -0.081
GTGTGACA | 0.0138
ATTTGTTA | 0.203
AAAGTTCT | 0.0926
AGTACTTA | -0.0184

Sequence | PBM E-score
CCTTACTA | 0.211
CCGCAGAA | 0.179
ACGCTGTC | -0.187
ATTGCTAA | 0.256
ATTATGTA | 0.311
ACTAATCA | 0.344
CCTCTGCG | -0.147
ATGTCAGC | 0.315
GCGCTTAC | 0.299
AAGCCTCG | -0.00547
AAAAAATA | 0.0934
GAACCGAC | 0.105
GACCAAGC | 0.0511
AAGCGATA | 0.103
CCTAGGCA | -0.0995
AGAGCCAG | -0.239
ATACATAA | 0.12
ACTATATA | 0.251
CGTTAGTC | 0.042
ACTGACTA | 0.116
CTTTGTAC | 0.0743
AATCGTGA | 0.0886
CGGGCAGA | 0.0491
CTTATCAA | 0.256
ACTTCGCG | 0.216

Sequence | PBM E-score
CACAGTAA | 0.291
AATGGTGC | -0.131
AATGTAAG | 0.264
GGCGTTAC | -0.0303
AATCACGT | 0.184
CAAAGAGA | -0.113
GTTATTGA | 0.159
CAGGTTAC | -0.0155
CGAATAGC | 0.0486
CCCAGATA | -0.0901
ATGAGTAA | 0.286
TAAAATTA | 0.297
AGTCGACT | 0.287
GAGGCTTA | -0.0175
AATTACTG | 0.14
AATCGATC | 0.215
GTATTACA | 0.234
AATAGCGA | 0.214
CGACCTAG | 0.0727
AGGCTGTA | -0.0168
CGTCAAGC | -0.0629
AAGTATGG | 0.00171
ACCTAATA | 0.137
